From ChEMBL document CHEMBL4296182, “CO-ADD screening of NIH NCI Diversity Set V”
For part of these data: Entries with a potency or affinity are not part of this list.

How the values were obtained:
[1] = test system: Staphylococcus aureus; assay: Antibacterial activity against Staphylococcus aureus MRSA ATCC 43300 (CO-ADD:GP_020); MIC in CAMBH media using NBS plates, by Resazurin F(560/590); type: functional; settings: Concentration 20 uM, ASSAY_TEST Inhibition of Bacterial Growth, detection method Resazurin, Fluorescence (ex560/em590), MEDIA CAMHB, plate type 384well, CORNING #3640, time 18 hr
[2] = test system: Acinetobacter baumannii; assay: Antibacterial activity against Acinetobacter baumannii ATCC 19606 (CO-ADD:GN_034); MIC in CAMBH media using NBS plates, by Resazurin F(560/590); type: functional; settings: Concentration 20 uM, ASSAY_TEST Inhibition of Bacterial Growth, detection method Resazurin, Fluorescence (ex560/em590), MEDIA CAMHB, plate type 384well, CORNING #3640, time 18 hr
[3] = test system: Escherichia coli; assay: Antibacterial activity against Escherichia coli ATCC 25922 (CO-ADD:GN_001); MIC in CAMBH media using NBS plates, by Resazurin F(560/590); type: functional; settings: Concentration 20 uM, ASSAY_TEST Inhibition of Bacterial Growth, detection method Resazurin, Fluorescence (ex560/em590), MEDIA CAMHB, plate type 384well, CORNING #3640, time 18 hr
[4] = test system: Klebsiella pneumoniae; settings: Concentration 20 uM; ASSAY_TEST Inhibition of Bacterial Growth; detection method Absorption (OD600); MEDIA CAMHB; plate type 384well; NBS; CORNING #3640; time 18 hr
[5] = test system: Candida albicans; settings: 20 µM
[6] = test system: Cryptococcus neoformans; settings: Concentration 20 uM; ASSAY_TEST Inhibition of Fungal Growth; detection method Resazurin; Absorption (OD600-OD570); plate type 384well; NBS; CORNING #3640

| Structure (SMILES) | Inhibition [1] [%] | Inhibition [2] [%] | Inhibition [3] [%] | Inhibition [4] [%] | Inhibition [5] [%] | Inhibition [6] [%] |
| --- | --- | --- | --- | --- | --- | --- |
| O/N=C(/c1ccccc1)c1ccc2c3c(cccc13)CC2 | -1.68 | -12.52 | 6.08 | 9.85 | 11.2 | -8.52 |
| CCCNC(=O)Nc1ccc(C)cc1C | 1.69 | 10.44 | -6.23 | 17.61 | 5.41 | -2.02 |
| CC1CC(C)(C)C2=NCCN21 (configuration not stated) | 12.73 | -16.85 | 7.35 | 11.7 | 5.23 | -11 |
| Cc1nc(S)nc(O)c1CCC1OCCO1 | 13.84 | -2.91 | 10.14 | -2.98 | -0.82 | -7.17 |
| Cc1cc(=O)[nH]c(N)n1 | 9.55 | -6.26 | 2.4 | 1.73 | 3.77 | -0.62 |
| COC(=O)[C@H]1[C@H]2C[C@@H]3c4[nH]c5cc(OC)ccc5c4CCN3C[C@H]2C[C@@H](OC(=O)CC(C)=O)[C@@H]1OC | 16.88 | -0.32 | 11.28 | 5.93 | -0.86 | -1.53 |
| COc1ccccc1N1C(=O)CC(Sc2ccccc2N)C1=O (configuration not stated) | 13.62 | 1.84 | 10.06 | 1.73 | 0.29 | -6.31 |
| O=C1c2cc([N+](=O)[O-])ccc2-c2cc(Br)c(NC(=NO)C(F)(F)F)cc21 | 19.28 | -25.99 | 18.87 | 6.86 | -4.85 | -6.6 |
| CC1(C)N=C(N)N=C(N)N1c1ccc(OCCCOc2ccccc2)c(Cl)c1.CCS(=O)(=O)O | 10.6 | -13.57 | 15.29 | 12.4 | -0.44 | -3.49 |
| Cc1ccc(S(=O)(=O)Oc2cc(N)c3c(n2)CCC3)cc1 | 2.13 | -12.3 | 7.8 | 9.4 | 1.38 | -7.75 |
| CCNc1nc(Cl)nc(-c2cn(-c3ccccc3)c3ccccc23)n1 | 17.23 | 12.81 | 4.37 | 13.6 | 0.17 | -5.12 |
| COc1ccc([N+](=O)[O-])cc1NC(=O)N(C)Cc1ccco1 | 9.28 | 17.46 | 6.67 | 14.11 | -1.23 | -10.86 |
| CCOC(=O)c1cc2c(OC)c(OC)ccc2c2ncc(C#N)c(O)c12 | 2.33 | 4.98 | -22.93 | 0.73 | 5.12 | 44.69 |
| CN1N=C(N)c2cn(C3OC(COP(=O)(O)O)C(O)C3O)c3ncnc1c23 (configuration not stated) | 8.75 | 8.14 | -1.62 | 4.46 | -1.48 | -0.7 |
| CC(=O)O.N=c1ccn2c(n1)OC1C(O)C(CO)OC12 (configuration not stated) | 0.21 | -10.07 | 8.11 | 17.17 | -0.52 | -12.02 |
| COc1ccc2c(c1)CCN1C2CCN2C(=O)CCC21 (configuration not stated) | -11.91 | -4.71 | -9.16 | 7.62 | 3.14 | -4.03 |
| CCOC(=O)c1c(O)cc(C)nc1O | 3.86 | -15.92 | 14.23 | 12.49 | 3.14 | 13.8 |
| N=C(N)n1c(N)nc2ccccc2c1=O | -3.84 | 11.96 | 12.39 | 5.57 | 0.23 | -13.19 |
| C#Cc1cccc(NC(=O)c2ccc(Cl)cc2Cl)c1 | 1.84 | -16.25 | 7.38 | 6.81 | 7.69 | -7.06 |
| Cc1nc(O)c(Cc2ccccc2O)c(-c2ccccc2)n1 | 22.69 | -8.89 | 10.21 | 16.82 | 2.26 | 5.06 |
| CCCCCc1cc(O)nc(S)n1 | 5.4 | -7.23 | 3.05 | 2.8 | 1.05 | -4.11 |
| O=c1[nH]nc(-c2cc(-c3ccccc3)nc3ccccc23)o1 | 7.26 | -11.03 | 4.61 | 4.91 | 0.17 | -2.09 |
